About 7,900 targets were measured; listed, in parts, are those with a hit and a random draw of the rest. About 0.6% of all pairs of compound and target were hits.
Legend:
Test in all cases: log2 fold change, soluble protein after heating vs DMSO (PISA); higher = thermal stabilisation; K562 cells, 10 uM, 30 min; active = over 0.2 and 3.5 SD of the protein, either way, in both replicates (recomputed)
[1] = compound: CC[C@@H]1C(=O)N(C)c2cnc(Nc3ccc(C(=O)NC4CCN(C)CC4)cc3OC)nc2N1C1CCCC1
Outline: (§1)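 Quantification of soluble protein used TMTpro 16plex LC-MS/MS, with channel sums equalised. Samples were the supernatant after 21,000xg for 90 min of pooled aliquots from K562 cells (2×10^6 cells/mL) treated with 10 μM compound for 30 min, heated for 3 min over 48°C-58°C, and extracted in PBS with 0.5% NP-40 at 4°C. Values, from duplicates, describe thermal stability against control samples on a log2 fold-change scale.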

volasertib = compound: CC[C@@H]1C(=O)N(C)c2cnc(Nc3ccc(C(=O)N[C@H]4CC[C@H](N5CCN(CC6CC6)CC5)CC4)cc3OC)nc2N1C(C)C [volasertib]
Outline: as §1

[2] = compound: CC[C@H](C)N1C=C(C2=C(C=C(C=C21)C3=CN=C(C=C3)N4CCNCC4)C(=O)NCC5=C(C=C(NC5=O)C)C)C
Outline: as §1

epoxomicin = compound: CC[C@H](C)[C@@H](C(=O)N[C@@H]([C@@H](C)O)C(=O)N[C@@H](CC(C)C)C(=O)[C@]1(CO1)C)NC(=O)[C@H]([C@@H](C)CC)N(C)C(=O)C [epoxomicin]
Outline: as §1

[3] = compound: CCn1c(C(=O)N(C2CC2)C2CC2)cc2c3c(ncn3C)c(Nc3cc(C)n(C)n3)nc21
Outline: as §1

[4] = compound: CCn1cc(-c2ccnc3[nH]c(-c4cccc(CN(C)C)c4)cc23)c(-c2ccc(NC(=O)N(C)C)cc2)n1
Outline: as §1

[5] = compound: CN(C)CC(=O)Nc1ccc2[nH]c(=O)c3ccccc3c2c1
Outline: as §1

rosiglitazone = compound: CN(CCOC1=CC=C(C=C1)C[C@H]2C(=O)NC(=O)S2)C3=CC=CC=N3 (racemic) [rosiglitazone]
Outline: as §1

[6] = compound: CN1C2=C(C3=C1C(=O)N(N=C3)CC4=CC(=CC=C4)N)SC(=C2)S(=O)C
Outline: as §1

[7] = compound: CN1CCC(CNc2ccc3ncc(-c4cccc(OC(F)(F)F)c4)n3n2)CC1
Outline: as §1

saracatinib = compound: CN1CCN(CCOc2cc(OC3CCOCC3)c3c(Nc4c(Cl)ccc5c4OCO5)ncnc3c2)CC1 [saracatinib]
Outline: as §1

sotrastaurin = compound: CN1CCN(c2nc(C3=C(c4c[nH]c5ccccc45)C(=O)NC3=O)c3ccccc3n2)CC1 [sotrastaurin]
Outline: as §1

alvocidib = compound: CN1CC[C@H](c2c(O)cc(O)c3c(=O)cc(-c4ccccc4Cl)oc23)[C@H](O)C1 [alvocidib]
Outline: as §1

Tubastatin A = compound: CN1CCc2c(c3ccccc3n2Cc2ccc(C(=O)NO)cc2)C1 [Tubastatin A]
Outline: as §1

[8] = compound: CNC(=O)C1=CC=CC=C1NC2=NC(=NC=C2Cl)NC3=C(C=C(C=C3)N4CCOCC4)OC
Outline: as §1

defactinib = compound: CNC(=O)c1ccc(Nc2ncc(C(F)(F)F)c(NCc3nccnc3N(C)S(C)(=O)=O)n2)cc1 [defactinib]
Outline: as §1

rucaparib = compound: CNCc1ccc(-c2[nH]c3cc(F)cc4c3c2CCNC4=O)cc1 [rucaparib]
Outline: as §1

[9] = compound: CNc1nc(-c2ccc3c(N)n[nH]c3c2)cc(N2C[C@@H](C(=O)NC3CCCCC3)CC[C@H]2C)n1
Outline: as §1

encorafenib = compound: COC(=O)N[C@@H](C)CNc1nccc(-c2cn(C(C)C)nc2-c2cc(Cl)cc(NS(C)(=O)=O)c2F)n1 [encorafenib]
Outline: as §1

[10] = compound: COC(=O)[C@H](CCSC)NC(=O)C1=C(C=C(C=C1)NC[C@H](CS)N)C2=CC=CC=C2
Outline: as §1

Measured: log2 fold change

MRPL46 (UniProt Q9H2W6)
active: [8] 0.29
inactive: [1] 0.209 | volasertib 0.302 | [2] 0.034 | epoxomicin 0.015 | [3] 0.075 | [4] -0.04 | [5] 0.014 | rosiglitazone -0.017 | [6] 0.061 | [7] 0.12 | saracatinib -0.071 | sotrastaurin -0.073 | alvocidib 0.016 | Tubastatin A 0.037 | defactinib 0.043 | rucaparib 0.058 | [9] 0.115 | encorafenib 0.045 | [10] -0.026

NQO1 (UniProt P15559)
UniProt P15559, sequence (P15559 whole entry, looked up): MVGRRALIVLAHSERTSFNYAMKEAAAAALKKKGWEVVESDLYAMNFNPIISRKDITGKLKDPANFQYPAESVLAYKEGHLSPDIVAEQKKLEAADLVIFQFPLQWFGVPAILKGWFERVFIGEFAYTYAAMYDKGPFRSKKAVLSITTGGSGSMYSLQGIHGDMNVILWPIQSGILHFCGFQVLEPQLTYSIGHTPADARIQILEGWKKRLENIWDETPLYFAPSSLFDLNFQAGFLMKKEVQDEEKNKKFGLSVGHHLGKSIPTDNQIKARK
inactive: [1] 0.011 | volasertib 0.057 | epoxomicin 0.083 | [3] 0.159 | [4] -0.064 | [5] -0.005 | rosiglitazone 0.013 | [7] 0.046 | saracatinib -0.076 | sotrastaurin -0.002 | alvocidib -0.108 | Tubastatin A 0.027 | [8] 0.161 | defactinib -0.038 | rucaparib -0.077 | [9] -0.008 | encorafenib 0.005 | [10] -0.022
active: [2] 0.276 | [6] 0.356

MTHFS (UniProt P49914)
inactive: [1] 0.082 | [2] 0.034 | epoxomicin 0.11 | [3] 0.031 | [4] 0.02 | [5] 0.034 | rosiglitazone 0.046 | [6] -0.022 | [7] -0.019 | saracatinib -0.023 | sotrastaurin -0.017 | alvocidib -0.078 | Tubastatin A 0.043 | [8] 0.065 | defactinib -0.053 | rucaparib 0.013 | [9] -0.004 | encorafenib 0.007 | [10] 0.014
active: volasertib 0.236

OXR1 (UniProt Q8N573)
active: [7] -0.257
inactive: [1] -0.052 | volasertib -0.071 | [2] 0.035 | epoxomicin -0.013 | [3] 0.006 | [4] 0.026 | [5] 0.062 | rosiglitazone 0.005 | [6] -0.033 | saracatinib -0.039 | sotrastaurin -0.049 | alvocidib -0.011 | Tubastatin A 0.008 | [8] -0.038 | defactinib -0.059 | rucaparib -0.014 | [9] -0.063 | encorafenib 0 | [10] 0.003

NECTIN2 (UniProt Q92692)
UniProt Q92692, sequence (Q92692 whole entry, looked up): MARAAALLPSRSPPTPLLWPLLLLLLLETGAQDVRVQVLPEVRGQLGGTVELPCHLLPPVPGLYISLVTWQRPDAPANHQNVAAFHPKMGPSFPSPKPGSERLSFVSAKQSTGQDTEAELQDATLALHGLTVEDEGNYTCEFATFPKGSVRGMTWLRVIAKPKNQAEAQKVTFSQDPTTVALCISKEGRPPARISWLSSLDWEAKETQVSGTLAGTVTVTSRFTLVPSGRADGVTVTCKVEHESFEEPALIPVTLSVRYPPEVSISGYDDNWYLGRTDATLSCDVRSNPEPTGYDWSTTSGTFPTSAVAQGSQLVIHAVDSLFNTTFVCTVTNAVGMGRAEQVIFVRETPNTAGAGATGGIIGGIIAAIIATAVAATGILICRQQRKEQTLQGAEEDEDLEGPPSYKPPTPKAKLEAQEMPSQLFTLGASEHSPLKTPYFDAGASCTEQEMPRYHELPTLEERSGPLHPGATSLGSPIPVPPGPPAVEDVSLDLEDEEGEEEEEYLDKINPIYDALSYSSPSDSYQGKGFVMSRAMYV
inactive: [1] 0.071 | volasertib 0.029 | [2] -0.003 | epoxomicin 0.02 | [3] 0.018 | [4] -0.044 | [5] -0.028 | rosiglitazone -0.023 | [6] -0.063 | [7] 0.138 | saracatinib 0.021 | sotrastaurin 0.047 | alvocidib -0.044 | Tubastatin A -0.013 | [8] -0.056 | defactinib -0.013 | rucaparib -0.051 | [9] 0.049 | encorafenib -0.024 | [10] 0.063

OXA1L (UniProt Q15070)
inactive: [1] -0.067 | volasertib -0.014 | [2] -0.015 | epoxomicin -0.046 | [3] 0.013 | [4] -0.012 | [5] -0.019 | rosiglitazone 0.016 | [6] -0.027 | saracatinib 0.018 | sotrastaurin 0.003 | alvocidib -0.01 | Tubastatin A -0.036 | [8] 0.004 | defactinib 0.005 | rucaparib -0.029 | [9] -0.054 | encorafenib -0.027 | [10] 0.031
active: [7] -0.221

NCKAP1 isoform 2 (UniProt Q9Y2A7)
UniProt Q9Y2A7, sequence (Q9Y2A7 whole entry, looked up): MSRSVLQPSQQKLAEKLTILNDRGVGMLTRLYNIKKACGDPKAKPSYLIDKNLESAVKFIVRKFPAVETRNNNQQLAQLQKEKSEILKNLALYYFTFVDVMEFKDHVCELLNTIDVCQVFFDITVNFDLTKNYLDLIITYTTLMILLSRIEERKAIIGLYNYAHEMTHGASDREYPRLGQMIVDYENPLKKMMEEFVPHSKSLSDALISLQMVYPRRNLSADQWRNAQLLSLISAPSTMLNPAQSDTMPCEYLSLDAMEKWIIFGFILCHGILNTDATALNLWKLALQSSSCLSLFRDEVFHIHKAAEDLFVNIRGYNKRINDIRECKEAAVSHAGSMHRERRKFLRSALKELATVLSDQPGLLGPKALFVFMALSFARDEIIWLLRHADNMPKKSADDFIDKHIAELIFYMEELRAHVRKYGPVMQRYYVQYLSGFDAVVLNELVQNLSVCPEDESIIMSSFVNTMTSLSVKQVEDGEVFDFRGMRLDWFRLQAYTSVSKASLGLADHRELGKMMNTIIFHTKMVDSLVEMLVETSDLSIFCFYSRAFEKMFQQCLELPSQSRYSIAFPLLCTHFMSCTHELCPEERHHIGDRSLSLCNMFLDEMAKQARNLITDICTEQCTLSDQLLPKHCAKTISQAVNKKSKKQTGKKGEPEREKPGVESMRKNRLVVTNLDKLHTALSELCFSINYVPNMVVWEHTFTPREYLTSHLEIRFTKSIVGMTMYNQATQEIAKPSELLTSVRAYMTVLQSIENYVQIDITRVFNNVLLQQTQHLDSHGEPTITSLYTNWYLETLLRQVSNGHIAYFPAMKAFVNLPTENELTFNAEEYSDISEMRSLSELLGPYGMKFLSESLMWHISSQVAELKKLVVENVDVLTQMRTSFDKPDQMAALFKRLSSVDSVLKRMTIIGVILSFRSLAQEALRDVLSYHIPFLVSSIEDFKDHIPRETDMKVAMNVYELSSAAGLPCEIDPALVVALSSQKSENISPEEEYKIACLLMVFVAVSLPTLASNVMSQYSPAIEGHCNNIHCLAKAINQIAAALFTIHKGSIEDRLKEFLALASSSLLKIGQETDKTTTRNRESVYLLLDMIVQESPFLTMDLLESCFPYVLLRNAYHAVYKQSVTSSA
inactive: [1] 0.002 | [2] 0.031 | epoxomicin 0.01 | [3] -0.003 | [4] -0.036 | [5] 0.043 | rosiglitazone 0.011 | [6] -0.042 | [7] -0.027 | saracatinib 0.02 | sotrastaurin -0.031 | alvocidib -0.06 | Tubastatin A 0.027 | [8] 0.006 | defactinib -0.071 | rucaparib -0.022 | [9] 0.019 | encorafenib 0 | [10] -0.007
active: volasertib -0.25

NCOR1 (UniProt O75376)
UniProt O75376, sequence (O75376 whole entry, looked up): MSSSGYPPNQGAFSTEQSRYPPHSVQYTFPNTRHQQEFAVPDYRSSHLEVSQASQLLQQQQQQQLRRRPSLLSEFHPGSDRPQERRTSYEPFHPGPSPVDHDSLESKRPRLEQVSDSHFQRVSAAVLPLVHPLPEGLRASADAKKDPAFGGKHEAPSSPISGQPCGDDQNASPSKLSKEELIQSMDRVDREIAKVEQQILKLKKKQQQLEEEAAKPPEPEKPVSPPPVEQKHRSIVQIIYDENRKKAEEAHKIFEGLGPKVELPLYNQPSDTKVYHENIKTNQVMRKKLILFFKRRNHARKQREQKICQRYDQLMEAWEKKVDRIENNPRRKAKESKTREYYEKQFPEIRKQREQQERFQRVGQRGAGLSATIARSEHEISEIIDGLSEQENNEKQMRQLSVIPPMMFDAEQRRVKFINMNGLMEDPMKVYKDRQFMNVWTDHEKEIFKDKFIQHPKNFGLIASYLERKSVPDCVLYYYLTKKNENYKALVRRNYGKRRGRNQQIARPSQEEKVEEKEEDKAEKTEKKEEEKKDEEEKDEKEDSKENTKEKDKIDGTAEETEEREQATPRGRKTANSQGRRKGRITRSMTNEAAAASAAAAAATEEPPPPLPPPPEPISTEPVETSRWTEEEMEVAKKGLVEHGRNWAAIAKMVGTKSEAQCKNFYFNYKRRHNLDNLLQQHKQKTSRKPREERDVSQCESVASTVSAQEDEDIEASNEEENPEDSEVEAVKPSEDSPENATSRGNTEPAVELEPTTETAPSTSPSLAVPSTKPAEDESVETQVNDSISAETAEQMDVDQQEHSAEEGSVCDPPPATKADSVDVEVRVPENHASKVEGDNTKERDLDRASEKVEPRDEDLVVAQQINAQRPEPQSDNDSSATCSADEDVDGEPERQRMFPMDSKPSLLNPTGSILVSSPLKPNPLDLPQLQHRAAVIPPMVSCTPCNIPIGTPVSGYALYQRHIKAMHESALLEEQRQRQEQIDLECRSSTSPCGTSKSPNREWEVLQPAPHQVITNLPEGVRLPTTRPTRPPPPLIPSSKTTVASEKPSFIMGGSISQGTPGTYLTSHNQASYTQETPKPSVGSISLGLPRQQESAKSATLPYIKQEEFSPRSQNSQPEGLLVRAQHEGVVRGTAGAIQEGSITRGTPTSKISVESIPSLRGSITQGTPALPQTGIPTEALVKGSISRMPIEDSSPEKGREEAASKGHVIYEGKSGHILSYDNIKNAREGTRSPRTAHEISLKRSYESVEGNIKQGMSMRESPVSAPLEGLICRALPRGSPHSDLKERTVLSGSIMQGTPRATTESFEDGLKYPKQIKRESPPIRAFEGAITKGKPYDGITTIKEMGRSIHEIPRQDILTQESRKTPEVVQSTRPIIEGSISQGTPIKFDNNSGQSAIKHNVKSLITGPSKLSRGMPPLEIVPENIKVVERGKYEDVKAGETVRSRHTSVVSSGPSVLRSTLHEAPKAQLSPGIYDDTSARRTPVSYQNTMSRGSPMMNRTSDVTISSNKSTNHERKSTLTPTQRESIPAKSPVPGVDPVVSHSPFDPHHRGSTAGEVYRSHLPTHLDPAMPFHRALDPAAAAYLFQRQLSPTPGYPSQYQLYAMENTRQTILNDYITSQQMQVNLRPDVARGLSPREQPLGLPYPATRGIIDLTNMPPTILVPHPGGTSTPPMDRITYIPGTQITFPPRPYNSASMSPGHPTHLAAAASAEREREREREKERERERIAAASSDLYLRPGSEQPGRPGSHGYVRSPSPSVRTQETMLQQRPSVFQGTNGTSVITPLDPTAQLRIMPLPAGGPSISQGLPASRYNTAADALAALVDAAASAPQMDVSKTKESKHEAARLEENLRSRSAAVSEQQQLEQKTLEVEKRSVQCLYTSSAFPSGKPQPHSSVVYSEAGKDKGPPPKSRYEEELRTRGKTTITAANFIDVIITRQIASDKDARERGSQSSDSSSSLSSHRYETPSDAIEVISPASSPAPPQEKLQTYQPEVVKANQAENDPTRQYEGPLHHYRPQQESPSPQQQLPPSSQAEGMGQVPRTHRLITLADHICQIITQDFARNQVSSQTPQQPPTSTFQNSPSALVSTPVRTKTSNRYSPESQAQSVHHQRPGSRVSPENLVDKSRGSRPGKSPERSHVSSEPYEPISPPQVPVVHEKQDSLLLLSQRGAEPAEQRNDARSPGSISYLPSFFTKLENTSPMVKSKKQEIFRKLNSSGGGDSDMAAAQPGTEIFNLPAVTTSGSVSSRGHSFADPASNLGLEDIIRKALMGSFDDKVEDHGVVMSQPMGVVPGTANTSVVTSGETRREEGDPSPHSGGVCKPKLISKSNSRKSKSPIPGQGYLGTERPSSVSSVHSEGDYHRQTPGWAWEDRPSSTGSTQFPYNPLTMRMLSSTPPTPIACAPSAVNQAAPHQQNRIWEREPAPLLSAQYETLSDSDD
inactive: [1] -0.034 | volasertib -0.021 | [2] 0.142 | epoxomicin 0.07 | [3] -0.066 | [4] 0.046 | [5] 0.048 | rosiglitazone 0.044 | [6] 0.033 | [7] -0.045 | saracatinib 0.074 | sotrastaurin -0.094 | alvocidib -0.179 | Tubastatin A -0.009 | [8] -0.041 | defactinib -0.113 | rucaparib 0.012 | [9] -0.02 | encorafenib 0 | [10] 0.007

OSTM1 (UniProt Q86WC4)
inactive: [1] -0.216 | volasertib -0.169 | [2] 0.058 | epoxomicin 0.107 | [3] -0.12 | [4] -0.215 | [5] -0.072 | rosiglitazone 0.004 | [6] 0.035 | [7] -0.064 | saracatinib -0.038 | sotrastaurin 0.007 | alvocidib 0.001 | Tubastatin A 0.031 | [8] 0.19 | defactinib -0.048 | rucaparib -0.015 | [9] -0.086 | encorafenib 0.022 | [10] 0.002

NELFB isoform 2 (UniProt Q8WX92)
inactive: [1] -0.176 | [2] 0.118 | epoxomicin 0.072 | [3] -0.057 | [4] -0.012 | [5] 0.068 | rosiglitazone 0.041 | [6] -0.02 | [7] -0.116 | saracatinib -0.016 | sotrastaurin -0.065 | alvocidib -0.199 | Tubastatin A 0.04 | [8] -0.026 | defactinib -0.199 | rucaparib -0.034 | [9] -0.005 | encorafenib 0.079 | [10] -0.057
active: volasertib -0.68

MORC3 (UniProt Q14149)
inactive: [1] -0.141 | [2] 0.086 | epoxomicin 0.125 | [3] -0.02 | [4] -0.027 | [5] 0.071 | rosiglitazone 0.084 | [6] -0.058 | [7] -0.017 | saracatinib 0 | sotrastaurin -0.141 | alvocidib -0.08 | Tubastatin A -0.247 | [8] 0.249 | defactinib -0.184 | rucaparib 0.044 | [9] -0.02 | encorafenib 0.076 | [10] -0.048
active: volasertib -0.509

MRPS12 (UniProt O15235)
inactive: [1] -0.043 | volasertib -0.024 | [2] 0.077 | epoxomicin -0.001 | [3] -0.04 | [4] -0.072 | [5] -0.103 | rosiglitazone 0.063 | [6] 0.091 | [7] -0.014 | saracatinib -0.19 | sotrastaurin -0.068 | alvocidib -0.001 | Tubastatin A -0.02 | [8] -0.017 | defactinib 0.119 | rucaparib 0.299 | [9] 0.233 | encorafenib 0.105 | [10] 0.048

MRPS24 (UniProt Q96EL2)
inactive: [1] -0.004 | volasertib 0.121 | [2] 0.126 | epoxomicin -0.067 | [3] -0.031 | [4] -0.095 | [5] 0 | rosiglitazone -0.026 | [6] -0.004 | [7] 0.07 | saracatinib -0.153 | sotrastaurin -0.124 | alvocidib -0.202 | Tubastatin A 0.024 | [8] 0.067 | defactinib 0.041 | rucaparib 0.153 | [9] 0.137 | encorafenib 0.08 | [10] -0.108

MRPS17 (UniProt Q9Y2R5)
inactive: [1] -0.111 | volasertib -0.018 | [2] 0.022 | epoxomicin -0.043 | [3] -0.059 | [4] 0.043 | [5] 0.069 | rosiglitazone 0.057 | [6] 0.022 | [7] -0.016 | saracatinib -0.017 | sotrastaurin -0.138 | alvocidib 0.002 | Tubastatin A 0.072 | [8] 0.105 | defactinib 0.096 | rucaparib 0.185 | [9] 0.096 | encorafenib 0.016 | [10] -0.047

NOLC1 isoform 2 (UniProt Q14978)
UniProt Q14978, sequence (Q14978 whole entry, looked up): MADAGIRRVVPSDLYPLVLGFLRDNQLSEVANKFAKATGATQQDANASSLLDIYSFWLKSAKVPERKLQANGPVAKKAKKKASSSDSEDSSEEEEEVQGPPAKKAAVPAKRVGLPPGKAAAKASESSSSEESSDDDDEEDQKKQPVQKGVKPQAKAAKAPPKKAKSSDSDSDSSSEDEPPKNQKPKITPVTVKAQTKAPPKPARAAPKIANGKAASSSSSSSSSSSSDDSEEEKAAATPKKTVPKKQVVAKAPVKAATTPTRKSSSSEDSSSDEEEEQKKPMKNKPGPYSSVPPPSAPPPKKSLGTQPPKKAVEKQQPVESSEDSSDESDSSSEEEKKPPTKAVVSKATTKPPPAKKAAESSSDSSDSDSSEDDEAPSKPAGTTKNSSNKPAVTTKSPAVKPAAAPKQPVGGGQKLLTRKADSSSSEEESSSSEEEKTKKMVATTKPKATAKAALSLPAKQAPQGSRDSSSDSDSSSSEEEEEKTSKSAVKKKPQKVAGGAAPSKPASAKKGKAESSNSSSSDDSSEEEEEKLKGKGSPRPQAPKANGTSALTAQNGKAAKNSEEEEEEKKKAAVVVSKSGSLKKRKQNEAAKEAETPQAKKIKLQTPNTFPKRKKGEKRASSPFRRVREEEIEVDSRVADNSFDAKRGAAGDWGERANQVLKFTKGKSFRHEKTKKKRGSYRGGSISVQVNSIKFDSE
active: defactinib -0.346
inactive: [1] -0.155 | volasertib -0.024 | [2] -0.051 | epoxomicin -0.06 | [3] -0.015 | [4] 0.047 | [5] -0.048 | rosiglitazone -0.018 | [6] 0.026 | [7] -0.112 | saracatinib -0.007 | sotrastaurin -0.036 | alvocidib -0.206 | Tubastatin A 0.153 | [8] -0.122 | rucaparib -0.025 | [9] -0.089 | encorafenib -0.007 | [10] 0

NMD3 (UniProt Q96D46)
inactive: [1] 0.103 | volasertib 0.151 | [2] -0.009 | epoxomicin 0.042 | [3] -0.029 | [4] -0.163 | [5] 0.04 | rosiglitazone 0.064 | [6] -0.138 | [7] 0.114 | saracatinib 0.043 | sotrastaurin 0.02 | alvocidib -0.012 | Tubastatin A 0.07 | [8] 0.088 | defactinib 0.06 | rucaparib -0.181 | [9] 0.003 | encorafenib 0.028 | [10] -0.052
